From PubChem BioAssay (NCATS)
Inconclusive results are not listed. Active and inactive are the calls of the source. Unless noted, the call rests on the fitted dose curve; in most records, active means well fitted curve in either direction with a large enough effect (not every such curve was filed as active); inconclusive means small, poorly fitted or top-dose-only effect, or another doubt; inactive means flat fitted curve, though single readings scatter.

Legend:
[1] = AP1 Signaling Pathway (AID 357); conditions: ME-180 AP-1-bla reporter, EGF-induced, beta-lactamase ratio, 5 h; at 7.69 µM (top of the series) unless noted;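 further: ME-180 reporter cells stimulated with EGF at its EC50 level; on the % scale 0 is the no-effect control and ±100 the full control effect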
Method in brief: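 Modulation of EGF-driven AP-1 transcription was assessed with a beta-lactamase reporter in ME-180 cells. Compound and EC50 EGF were co-incubated 5 hours at 37 °C before 2.5-hour CCF4 loading at room temperature and dual-emission reading.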

[2] = target: Glucocorticoid receptor (Homo sapiens) (UniProt P04150); assay: GR-EFC Redistribution (AID 451; calls by dose curve; further: potency means the concentration at half of the fitted maximal effect); conditions: CHO-K1 GR-EFC translocation, beta-gal luminescence, 2 h
Method in brief: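 Translocation of GR-ED fusion to nuclear EA restores b-gal, read by luminescence after 1 h room-temperature detection. Engineered CHO-K1 biosensor cells, 1,000/well, exposed 2 h at 37 C to titrations up to 46 uM final.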

[3] = target: Mitogen-activated protein kinase 10 (Mus musculus) (UniProt Q61831); assay: JNK3 AlphaScreen Assay (AID 530);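 further: kinase came from lysate of stimulated human HepG2 cells; signal reports phosphorylation of biotinylated GST-cJun 1-79 at Ser73 with 10 µM ATP; on the % scale 0 is the no-effect control and ±100 the full control effect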
Method in brief: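 Compound titrations were preincubated 15 minutes at room temperature with substrate, antibody and pre-activated JNK3-containing HepG2 lysate. Reactions were started with 10 uM ATP and stopped with EDTA-containing bead buffer for AlphaScreen detection.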

[4] = target: 3',5'-cyclic-AMP phosphodiesterase 4B (Homo sapiens) (UniProt Q07343); assay: qHTS Assay for Inhibitors of PDE-IV (AID 607; active means well fitted activation curve with a large enough effect in the main read-out, with a control signal flat, not every such curve was filed as active; further: % of control where 0% means no effect)
Method in brief: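 ACTOne HEK293 cells carry a modified cAMP-gated CNG channel and express endogenous PDE4; plated 1000 cells/well, compounds up to 22.9 uM final. Membrane-potential dye fluorescence (ex 535/em 590) was read; parental cells received 10 uM forskolin + 100 uM RO 20-1724.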

[5] = qHTS Assay for Lipid Storage Modulators (AID 1519; calls by dose curve); conditions: Drosophila S3 cells, BODIPY lipid droplet/cell ratio, laser cytometry, cells loaded with oleic acid; for activity change, negative = inhibition: at 57.5 µM (top of the series)
Method in brief: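 Cells seeded at 5,000 per well were treated with compounds over a concentration series and loaded with oleic acid (400 uM, as added). Lipid droplet fluorescence (488 nm excitation, 500-530 nm channel) was read by laser-scanning cytometry and normalized to 20 uM Triacsin C.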

[6] = Primary qHTS for small molecule stabilizers of the endoplasmic reticulum resident proteome: Secreted ER Calcium Modulated Protein (SERCaMP) assay (AID 1508630; active means well fitted curve in the direction sought with a large enough effect; an effect the other way counts as inactive or inconclusive; further: on the % scale 0 is the no-effect control and ±100 the full control effect)
Method in brief: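 GLuc-SERCaMP-expressing SH-SY5Y cells, pretreated 16 h with compound, are challenged with thapsigargin to empty ER calcium stores; after 4 h, coelenterazine is added directly to the medium and luminescence is imaged.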

[7] = target: Cytochrome P450 1A2 (Homo sapiens) (UniProt P05177); assay: p450-cyp1a2 (AID 410; calls by dose curve; further: potency means the concentration at half of the fitted maximal effect;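 on activity change, negative = inhibition: -100% = full effect of reference inhibitor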)
Method in brief: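 Luminescent readout of luciferin formed from Luciferin-ME by human CYP1A2; data normalized against complete inhibition by 57 uM furafylline. Enzyme 20nM, substrate 100uM at Km, 100mM KPO4 buffer, 60 min reaction at room temperature.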

[8] = NFAT Signaling Pathway (AID 444); conditions: Jurkat NFAT-bla M1, carbachol, beta-lactamase ratio, 5 h; at 7.69 µM (top of the series) unless noted;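 further: carbachol stimulus at about its EC50 of 1 µM final; on the % scale 0 is the no-effect control and ±100 the full control effect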
Method in brief: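 Read-out: CCF4 FRET ratio (460 nm/530 nm) after 1 h RT dye loading, used for %activity and AC50 from titration series. Cells: Jurkat NFAT-β-lactamase/M1 line, treated with compound plus 1 uM carbachol for 5 h, 37 °C.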

[9] = target: Glucocorticoid receptor (Homo sapiens) (UniProt P04150); assay: GR-GFP Redistribution (AID 450;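 active means compounds whose dose series gives a full or clear partial fitted curve of increased nuclear translocation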; further: potency means the concentration at half of the fitted maximal effect); conditions: U2OS GR-GFP nuclear translocation, laser cytometry, 2 h
[10] = target: Cytochrome P450 3A4 (Homo sapiens) (UniProt P08684); assay: qHTS Assay for Activators of Cytochrome P450 3A4 (AID 885; active means well fitted curve in the direction sought with a large enough effect; an effect the other way counts as inactive or inconclusive; further: nearly all actives have a fitted effect of over 65% in size; further: potency means the concentration at half of the fitted maximal effect)
Method in brief: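 20nM CYP3A4 + 25uM Luciferin-PPXE (=KM), 200mM KPO4; cpd 10 min RT; NADPH regen, 60 min RT; stop w/ detection buffer, 20 min; luminescence. Normalized to 57 uM ketoconazole.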

[11] = target: Ubiquitin carboxyl-terminal hydrolase 1 (Homo sapiens) (UniProt O94782); assay: Inhibitors of USP1/UAF1: Pilot qHTS (AID 504865; active means well fitted curve in the direction sought with a large enough effect; an effect the other way counts as inactive or inconclusive;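 further: rhodamine fluorescence freed from ubiquitin-rhodamine substrate followed over time; top concentration of the series differs between compounds; on the % scale 0 is the no-effect control and ±100 the full control effect; nearly all actives have a fitted effect of over 35% in size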)
Method in brief: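 Kinetic fluorescence assay: 1nM USP1/UAF1, 15 min compound preincubation, then 150nM Ub-Rho; 480/540 nm.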

[12] = Stat Signaling Pathway (AID 446); conditions: ME-180 SIE beta-lactamase reporter, IL-6 stimulated, 5 h; at 7.69 µM (top of the series) unless noted
Method in brief: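 ME-180 SIE-bla cells; overnight plating; cpd + IL-6 40 pM, 5 h, 37 C; LiveBLAzer 2.5 h RT; 460/530 nm emission ratio. Normalized to 300 pM IL-6 and 125 nM JAK inhibitor controls.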

[13] = target: Cytochrome P450 3A4 (Homo sapiens) (UniProt P08684); assay: qHTS Assay for Inhibitors and Substrates of Cytochrome P450 3A4 (AID 884; active means well fitted curve in the direction sought with a large enough effect; an effect the other way counts as inactive or inconclusive; further: nearly all actives have a fitted effect of over 50% in size; further: potency means the concentration at half of the fitted maximal effect)
Method in brief: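 20 nM human CYP3A4 with 25 uM Luciferin-PPXE (at KM) in 200 mM KPO4, preincubated 10 min with compound; NADPH regeneration started a 60 min RT reaction. Luciferin detected by luminescence, normalized to 57 uM ketoconazole as full inhibition.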

[14] = measured here: cell count channel max response
[15] = measured here: lipid channel max response

Chain of 3',5'-cyclic-AMP phosphodiesterase 4B (Homo sapiens) (Q07343 whole entry, looked up): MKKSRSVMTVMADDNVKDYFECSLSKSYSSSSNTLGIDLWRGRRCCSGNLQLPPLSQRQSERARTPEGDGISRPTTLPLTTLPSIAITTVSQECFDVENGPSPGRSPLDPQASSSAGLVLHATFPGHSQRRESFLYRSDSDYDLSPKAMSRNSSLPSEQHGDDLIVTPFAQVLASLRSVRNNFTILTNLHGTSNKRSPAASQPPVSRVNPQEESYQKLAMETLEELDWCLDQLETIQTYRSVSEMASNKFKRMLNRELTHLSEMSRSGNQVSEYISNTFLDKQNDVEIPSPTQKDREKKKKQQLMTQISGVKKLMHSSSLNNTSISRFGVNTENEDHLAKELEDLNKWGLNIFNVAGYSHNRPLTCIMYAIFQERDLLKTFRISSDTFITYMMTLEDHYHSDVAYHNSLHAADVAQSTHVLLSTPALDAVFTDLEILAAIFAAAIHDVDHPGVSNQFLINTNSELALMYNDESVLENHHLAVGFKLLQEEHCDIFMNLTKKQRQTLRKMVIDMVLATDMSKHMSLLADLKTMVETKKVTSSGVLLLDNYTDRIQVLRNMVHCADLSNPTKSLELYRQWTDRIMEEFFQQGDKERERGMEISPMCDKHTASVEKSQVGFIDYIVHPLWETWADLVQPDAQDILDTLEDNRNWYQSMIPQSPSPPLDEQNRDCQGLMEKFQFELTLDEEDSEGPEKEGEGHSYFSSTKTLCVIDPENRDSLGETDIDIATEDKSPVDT
Chain of Glucocorticoid receptor (Homo sapiens) (P04150 whole entry, looked up, the tested form may be a part): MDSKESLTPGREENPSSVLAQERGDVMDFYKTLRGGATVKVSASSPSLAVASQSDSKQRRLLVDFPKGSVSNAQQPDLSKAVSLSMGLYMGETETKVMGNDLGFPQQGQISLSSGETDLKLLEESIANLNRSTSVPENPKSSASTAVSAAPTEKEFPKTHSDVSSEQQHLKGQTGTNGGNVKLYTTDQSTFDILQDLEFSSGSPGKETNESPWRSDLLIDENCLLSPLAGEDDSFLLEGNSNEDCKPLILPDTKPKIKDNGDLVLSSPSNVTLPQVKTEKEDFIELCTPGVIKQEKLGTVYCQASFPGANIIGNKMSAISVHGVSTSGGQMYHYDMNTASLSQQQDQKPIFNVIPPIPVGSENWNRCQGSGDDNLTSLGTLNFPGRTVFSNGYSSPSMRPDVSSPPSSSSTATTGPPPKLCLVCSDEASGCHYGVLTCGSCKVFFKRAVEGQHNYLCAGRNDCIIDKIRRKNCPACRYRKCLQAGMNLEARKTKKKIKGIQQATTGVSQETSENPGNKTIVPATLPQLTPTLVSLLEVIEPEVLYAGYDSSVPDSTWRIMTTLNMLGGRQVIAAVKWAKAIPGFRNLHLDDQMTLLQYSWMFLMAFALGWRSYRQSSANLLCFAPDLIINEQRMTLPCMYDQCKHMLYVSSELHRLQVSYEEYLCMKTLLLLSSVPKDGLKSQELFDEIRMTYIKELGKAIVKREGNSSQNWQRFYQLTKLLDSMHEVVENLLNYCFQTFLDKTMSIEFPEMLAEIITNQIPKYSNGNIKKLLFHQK
Chain of Cytochrome P450 3A4 (Homo sapiens) (P08684 whole entry, looked up): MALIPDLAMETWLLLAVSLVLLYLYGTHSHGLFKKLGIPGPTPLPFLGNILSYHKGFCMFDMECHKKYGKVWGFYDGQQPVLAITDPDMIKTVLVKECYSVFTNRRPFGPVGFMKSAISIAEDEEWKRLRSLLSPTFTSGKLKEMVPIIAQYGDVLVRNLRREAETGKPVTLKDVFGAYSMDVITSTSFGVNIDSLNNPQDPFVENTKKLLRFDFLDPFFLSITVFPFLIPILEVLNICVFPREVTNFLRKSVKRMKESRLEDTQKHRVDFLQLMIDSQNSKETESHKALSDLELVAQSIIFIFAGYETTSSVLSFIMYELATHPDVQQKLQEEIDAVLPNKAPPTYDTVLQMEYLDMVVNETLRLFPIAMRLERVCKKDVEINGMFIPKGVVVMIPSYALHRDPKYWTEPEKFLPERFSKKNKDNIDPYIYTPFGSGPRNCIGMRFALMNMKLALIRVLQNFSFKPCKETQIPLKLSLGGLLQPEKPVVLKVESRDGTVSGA
Chain of Cytochrome P450 1A2 (Homo sapiens) (P05177 whole entry, looked up): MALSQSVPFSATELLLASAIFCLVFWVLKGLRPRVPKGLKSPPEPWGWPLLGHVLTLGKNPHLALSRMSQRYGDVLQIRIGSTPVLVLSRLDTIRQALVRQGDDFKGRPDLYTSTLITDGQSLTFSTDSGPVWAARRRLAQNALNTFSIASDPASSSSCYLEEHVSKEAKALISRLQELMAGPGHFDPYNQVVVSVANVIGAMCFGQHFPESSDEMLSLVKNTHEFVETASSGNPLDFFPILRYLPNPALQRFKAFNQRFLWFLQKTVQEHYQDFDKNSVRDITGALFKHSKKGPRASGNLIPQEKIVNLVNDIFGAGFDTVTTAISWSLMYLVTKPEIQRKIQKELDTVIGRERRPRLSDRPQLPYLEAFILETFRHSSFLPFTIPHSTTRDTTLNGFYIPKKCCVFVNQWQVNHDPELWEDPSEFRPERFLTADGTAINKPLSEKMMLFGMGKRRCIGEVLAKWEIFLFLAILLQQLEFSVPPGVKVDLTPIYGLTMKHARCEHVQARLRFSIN
Chain of Ubiquitin carboxyl-terminal hydrolase 1 (Homo sapiens) (O94782 whole entry, looked up): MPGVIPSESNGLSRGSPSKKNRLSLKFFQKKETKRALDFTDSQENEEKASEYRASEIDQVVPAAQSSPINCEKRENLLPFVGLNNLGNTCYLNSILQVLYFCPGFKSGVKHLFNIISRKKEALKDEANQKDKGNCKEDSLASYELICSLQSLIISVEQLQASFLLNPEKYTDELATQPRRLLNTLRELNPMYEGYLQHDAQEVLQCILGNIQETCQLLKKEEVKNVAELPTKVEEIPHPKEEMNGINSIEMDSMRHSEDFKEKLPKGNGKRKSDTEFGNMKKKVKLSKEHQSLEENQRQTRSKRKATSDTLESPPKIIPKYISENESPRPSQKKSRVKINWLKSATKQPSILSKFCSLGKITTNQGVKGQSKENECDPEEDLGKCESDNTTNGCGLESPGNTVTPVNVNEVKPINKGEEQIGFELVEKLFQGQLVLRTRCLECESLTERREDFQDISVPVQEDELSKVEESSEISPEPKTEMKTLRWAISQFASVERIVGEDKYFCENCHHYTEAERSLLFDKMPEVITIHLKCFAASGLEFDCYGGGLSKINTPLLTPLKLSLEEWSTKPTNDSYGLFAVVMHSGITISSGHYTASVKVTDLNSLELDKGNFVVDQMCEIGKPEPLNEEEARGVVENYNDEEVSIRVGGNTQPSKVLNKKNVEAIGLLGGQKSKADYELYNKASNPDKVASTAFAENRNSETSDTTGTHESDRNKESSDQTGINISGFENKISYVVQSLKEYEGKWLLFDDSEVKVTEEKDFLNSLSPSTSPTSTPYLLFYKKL

| SMILES | activity change, negative = inhibition [1] | Potency [2] | Potency [3] | Potency [4] | activity change, negative = inhibition [5] | max response [5, 14] [%] | max response [5, 15] [%] | outcome [6] | Potency [7] | activity change, negative = inhibition [8] | Potency [9] | Potency [10] | Potency [11] | activity, negative = inhibition [12] | Potency [13] |
| --- | --- | --- | --- | --- | --- | --- | --- | --- | --- | --- | --- | --- | --- | --- | --- |
| COc1ccccc1CN1CCCC2(CCN(C(=O)c3cc(C(F)(F)F)cc(C(F)(F)F)c3)CC2)C1 | 16.7% (inactive) | > 46 µM (inactive) | inactive | inactive | 3.12% (inactive) | -3.38 | 1.79 | inactive | – | – | – | – | – | – | – |
| CN(C)c1ccc(-c2nc(N(C)C)c3ccccc3n2)cc1 | 3.53% (inactive) | > 46 µM (inactive) | inactive | inactive | -3.41% (inactive) | 2.51 | -1.1 | inactive | 0.251 µM (active) | -21.8% (inactive) | > 46 µM (inactive) | inactive | inactive | – | – |
| O=C(c1cc(C(F)(F)F)cc(C(F)(F)F)c1)N1CCC2(CC1)CN(c1ccncc1)C2 | 13% (inactive) | > 46 µM (inactive) | – | – | 2.27% (inactive) | -2.54 | 0.518 | inactive | inactive | – | – | – | – | 3.13% (inactive) | – |
| O=C(c1ccncc1)N1CCC[C@@]2(CCN(c3ccncc3)C2)C1 | -13.7% (inactive) | > 46 µM (inactive) | inactive | inactive | 3.8% (inactive) | 9.21 | 15 | inactive | – | -14.9% (inactive) | – | – | – | -3.85% (inactive) | – |
| Cc1noc(C)c1C(=O)N1CCC2(CC1)CN(c1ccccn1)C2 | 23.5% (inactive) | > 46 µM (inactive) | inactive | inactive | 4.72% (inactive) | 6.89 | 15.4 | inactive | – | – | – | – | – | 3.57% (inactive) | – |
| CNc1ncnc2ccc(-c3cccc(NS(C)(=O)=O)c3)cc12 | -20.9% (inactive) | > 46 µM (inactive) | inactive | inactive | 1.53% (inactive) | -9.5 | -9.46 | inactive | 0.316 µM (active) | – | > 46 µM (inactive) | inactive | – | -3.45% (inactive) | – |
| N#Cc1ccc(CN2CC3(CCN(C(=O)c4cccc(F)c4)CC3)C2)cc1 | 20.2% (inactive) | > 46 µM (inactive) | – | inactive | -2.25% (inactive) | 2.82 | 3.31 | inactive | 3.98 µM (active) | – | – | – | – | -1.68% (inactive) | inactive |
| Cn1cccc1C(=O)N1CCC2(CCCN(Cc3ccncc3)C2)CC1 | -7.26% (inactive) | > 46 µM (inactive) | – | inactive | 7.27% (inactive) | 1.45 | 14.6 | inactive | 15.8 µM (active) | – | – | inactive | – | 7.75% (inactive) | – |
| O=C(c1cnccn1)N1CCC2(CC1)CN(c1ccccn1)C2 | – | > 46 µM (inactive) | inactive | inactive | 2.3% (inactive) | -1.81 | -0.0464 | inactive | inactive | -1.72% (inactive) | – | 3.98 µM (active) | – | 22.6% (inactive) | inactive |
| COCC(=O)N1CCC[C@@]2(CCN(c3ccccc3)C2)C1 | -8.85% (inactive) | > 46 µM (inactive) | inactive | inactive | -2.7% (inactive) | 17.9 | 18 | inactive | – | -13.7% (inactive) | – | – | – | 8.14% (inactive) | – |
| O=C(c1ccncc1)N1CCC[C@@]2(CCN(Cc3ccncc3)C2)C1 | 14.5% (inactive) | > 46 µM (inactive) | inactive | inactive | 4.83% (inactive) | 4.05 | 12.8 | inactive | – | 3.82% (inactive) | – | – | – | -6.44% (inactive) | – |
| Cn1cc(C(F)(F)F)nc1-c1ccc(OC[C@@H](O)CNCCOc2ccc(O)c(C(N)=O)c2)cc1 | -8.84% [at 38 µM] (inactive) | > 46 µM (inactive) | inactive | inactive | 1.54% (inactive) | -4.45 | -2.61 | inactive | – | -4.88% [at 38 µM] (inactive) | > 46 µM (inactive) | – | – | – | – |
| CS(=O)(=O)N1CCC2(CC1)CN(Cc1ccc(C#N)cc1)C2 | -16.8% (inactive) | > 46 µM (inactive) | inactive | inactive | 4.04% (inactive) | 9.72 | 16.5 | inactive | – | -16.5% (inactive) | – | – | – | – | – |
| Cc1cnc(CNc2nc(-c3ccc(N(C)C)cc3)nc3ccccc23)cn1 | -17% (inactive) | > 46 µM (inactive) | inactive | inactive | 11.9% (inactive) | 13.6 | 26 | inactive | 3.16 µM (active) | – | > 46 µM (inactive) | inactive | – | 7.71% (inactive) | 5.01 µM (active) |
| CC(=O)N1CCC2(CC1)CN(Cc1cc(C(F)(F)F)cc(C(F)(F)F)c1)C2 | 2.68% (inactive) | > 46 µM (inactive) | inactive | inactive | 4.71% (inactive) | 20.4 | 27.2 | inactive | – | 13.2% (inactive) | – | – | – | 11% (inactive) | – |
| O=C(c1ccncc1)N1CCC2(CC1)CCN(c1ccc(-c3ccccc3)cc1)CC2 | -18.3% (inactive) | > 46 µM (inactive) | inactive | inactive | 0.379% (inactive) | -2.77 | 2.35 | inactive | – | 14.4% (inactive) | – | – | – | -9.73% (inactive) | – |
